Data: PubChem BioAssay (NCI)
The panel holds about 83,000 compounds, 20% with a hit somewhere; the sample as a whole holds those more often.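 In brief: 96-well plates, 48 h treatment, single concentration, percent growth endpoint.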 The source made the active and inactive calls.

Each molecule was assayed on CAKI-1 renal (assay: NCI-60 one-dose screen, 48 h (100 = growth as untreated, 0 = no growth, -100 = all killed)). Details: 10 µM unless noted.
Experimental: Growth inhibition of the CAKI-1 human tumor cell line is measured as a screen for anti-cancer activity. Cells are grown in 96 well plates and exposed to the test compound for 48 hours. Compounds are tested at a single concentration, which is 10^-5 M for most compounds. The reported endpoint is percent growth (GI% or GIPRCNT), where numbers from 0 - 100% represent growth inhibition, and numbers from -100% - 0 represent cell death. For example, a value of 40 represents 60% growth inhibition. A value of 0 means no net growth occurred over the course of the experiment. A value of -40 indicates 40% of cells at the beginning of the experiment died by the end of the experiment. A value of -100 means all cells are dead at the end of the experiment.
NCI-60 Human Tumor Cell Lines Screen was performed using the standard one-dose NCI protocol, which is described in more detail at https://dtp.cancer.gov/discovery_development/nci-60/default.htm.
Compounds with GIPRCNT values below 10 were considered active. Activity score was based on GIPRCNT using the following formula: […]
Score is 0 for GIPRCNT values of 100 or above, 50 for GIPRCNT values of 0, and 100 for GIPRCNT values of -100.
For `O=c1cc(-c2ccccc2)[nH]c2ncc(-c3ccc(F)cc3)n12`, the growth was 48.1% (inactive).
In the case of `Cc1ccc(-c2csc(NC(=O)c3ccccc3CN3C(=O)c4ccccc4C3=O)n2)cc1`, the growth is reported as 86.6% (inactive).
`COC(=O)N1CC(Oc2ccccn2)C2CC1c1ccccc1O2` (stereo not given) was tested, and the growth was 93.3% (inactive).
In the case of `O=C1c2ccccc2C(=O)c2c1c(C(=O)NCc1ccccc1)c1ccccn21`, the growth is reported as 91.7% (inactive).
In the case of `COc1cccc(/C=N/NC(=O)c2ccccc2N2CCCC2)c1O`, the growth is reported as 0.778% (active).
For `CN1CCN(Cc2ccc(NC(=O)c3cncc(C#Cc4cnc(N)c5ccc(F)cc45)c3)cc2C(F)(F)F)CC1`, the growth was 19.7% (inactive).
With `CC1CCN(C(=S)SCC(=O)NC(=O)c2ccccc2)CC1` the growth was 102% (inactive).
With `CN1C(=O)/C(=C2\SC(=Nc3ccccc3)N(Nc3ccccc3)C2=O)c2ccccc21` the growth was 74.2% (inactive).
For `Cc1ccc(CNc2ccc3nc(CCC(C)C)[nH]c3c2)cc1`, the growth was 89.1% (inactive).
`Cc1ccc2nc(/C(C#N)=C(/CCCO)NC(Cc3ccccc3)C(=O)OCc3ccccc3)[nH]c(=O)c2c1` (stereo not given) was tested, and the growth was 90.2% (inactive).
With `N#C/C(=C\c1ccc([N+](=O)[O-])cc1)n1nnc2cc(F)c(F)cc21` the growth was 6.07% (active).
`O=C1/C(=C\c2ccccn2)c2ccccc2N1c1c(Cl)cccc1Cl` was tested, and the growth was -1.37% (active).
`O=C(Cc1cccc(OC(F)(F)F)c1)Nc1ccc(CCCCc2nnc(NC(=O)Cc3ccccn3)s2)nn1` was tested, and the growth was 70.4% (inactive).
In the case of `Cc1nc2c(=O)nc3s/c(=C\c4ccco4)c(=O)n3c2nc1C`, the growth is reported as 88.4% (inactive).
With `C/C=C(\C)C(=O)N[C@H]1C(O)C[C@]2(C)C3CC[C@@]4(C)C(CC[C@@H]4C(C)N(C)C)C3CCC2C1O` (stereo not given in full) the growth was 80.3% (inactive).
`CN1CCN(CCOc2ccc(-c3cnc4c(-c5cccc(F)c5F)cnn4c3)cc2)CC1` was tested, and the growth was -8.23% (active).
In the case of `O=C(CSc1nc(-c2ccccc2)cc(=O)[nH]1)Nc1nc(-c2ccccc2)cs1`, the growth is reported as 75.1% (inactive).
`O=S1(=O)C=C(c2ccccc2)C(c2ccccc2)=C1` was tested, and the growth was -15.6% (active).
For `CCOC(=O)C(=CNc1cnc(Nc2ccc(N3CCOCC3)cc2)nc1Oc1ccc(OC)cc1)C(=O)OCC`, the growth was 25.1% (inactive).
With `CCOC(=O)c1c(C)nc2c(c1N)/C(=C/c1ccc(OC)cc1)C(=O)N2Cc1ccccc1` the growth was 78.6% (inactive).
For `CCCn1nc(C(=O)N(C)Cc2ccccc2)c2c1CCC(N1CCc3ccccc31)C2` (stereo not given), the growth was 86.7% (inactive).
In the case of `CCN(CC)CCCN1C(=O)c2c(c(C)c3c(oc4ccc(OC)cc43)c2C)C1=O`, the growth is reported as 92.6% (inactive).
With `O=c1c2c3c(sc2n2c(-c4cc(-c5ccccc5)no4)nnc2n1Cc1ccccc1)CCCC3` the growth was -67.8% (active).
For `CCS/C(Nc1ccccc1)=C(\C#N)C(=O)Nc1ccc(OC)cc1`, the growth was 40.4% (inactive).
In the case of `Oc1ccc(/C=C/c2ccc(O)cc2)cc1`, the growth is reported as 78.7% (inactive).
In the case of `N#CC1=C(N)Oc2ccc3ccccc3c2C1c1ccc([N+](=O)[O-])cc1` (stereo not given), the growth is reported as 52.8% (inactive).
With `Nc1c(C(=O)Nc2cccc(Cl)c2)sc2nc3c(cc12)CCCC3` the growth was 91.3% (inactive).
`O=C(Nc1ncccc1OCc1ccccc1)NC1CCCCCC1` was tested, and the growth was 86.7% (inactive).
With `O=C1/C(=C/c2ccccn2)NC(=S)N1c1ccccc1Cl` the growth was 66% (inactive).
With `N=C(N)c1ccc(-c2ccc(-c3cc(Cl)cc(Cl)c3)s2)nc1` the growth was 30.9% (inactive).
In the case of `O=C(C1CCCCC1)[C@@H]1[C@]2(C(=O)NC3CCCCC32)[C@@H]2CCCN2[C@@]12C(=O)NC1CCC(Cl)CC12` (stereo not given in full), the growth is reported as -82.7% [100 µM] (active).
`COc1ccc2c(c1)c(-c1nc(-c3c[nH]c4ncccc34)cs1)cn2CCCN1CCOCC1` was tested, and the growth was 28.8% (inactive).
With `CC1=C(CCC(C)NCc2ccc(OCCCN3CCCCC3)cc2)C(C)(C)CCC1` (stereo not given) the growth was -55.7% (active).
With `COc1cccc(-c2cc(-c3cccc(Cl)c3)c(C#N)c(=O)[nH]2)c1` the growth was 64.9% (inactive).
`COc1cc(OC)cc(-c2ccc(-c3ccc(C(=N)N)o3)o2)c1` was tested, and the growth was 81.3% (inactive).
In the case of `COc1ccc(/C(C)=C(\c2ccc(Cl)cc2)c2ccc(OCCN3CCCCC3)cc2)cc1`, the growth is reported as 37.2% (inactive).
With `O=C(Nc1cnc(Nc2ccc(N3CCOCC3)nc2)nc1Oc1ccc(C(F)(F)F)cc1)c1ccncc1` the growth was 90.4% (inactive).
In the case of `C=C1C(=O)O[C@H]2[C@H]1CC/C(CNC(=O)c1c[nH]c3ccc(F)cc13)=C\CC[C@@]1(C)O[C@@H]21`, the growth is reported as 16.2% (inactive).
With `CCN(CC)CCCN1C(=O)c2c(c(C)c3c(oc4ccc(O)cc43)c2C)C1=O` the growth was 82.4% (inactive).
`CCOC(=O)C1=C(C)/C(=C\c2[nH]c(C)c(C(=O)OCC)c2C)N=C1C` was tested, and the growth was 85% (inactive).
